Experimental data reported in PubChem BioAssay AID1851 (National Center for Advancing Translational Sciences (NCATS), 2009).
“And” between values parts separate entries of the source, which are not always exact repeats. Identical values can stand only once. In all, about 16,000 compounds went through this assay and about 2,600 (16%) were called active. Roughly 20% stayed inconclusive and do not appear here. The list is a sample of the results. Values without a mark were called inactive. The call rests on the fitted dose curve; in most records, active means well fitted curve in the direction sought with a large enough effect; inconclusive means small, poorly fitted or top-dose-only effect, or effect the other way; inactive means no such curve, though single readings can be large or run the other way.

target: Cytochrome P450 2D6 (Homo sapiens) (UniProt P10635); assay: Cytochrome panel assay with activity outcomes; conditions: recombinant CYP, pro-luciferin dealkylation, luminescence, p450-cyp2d6; series mostly up to 57.1 µM; activity, negative = inhibition: at the top concentration
Sequence (P10635 whole entry, looked up): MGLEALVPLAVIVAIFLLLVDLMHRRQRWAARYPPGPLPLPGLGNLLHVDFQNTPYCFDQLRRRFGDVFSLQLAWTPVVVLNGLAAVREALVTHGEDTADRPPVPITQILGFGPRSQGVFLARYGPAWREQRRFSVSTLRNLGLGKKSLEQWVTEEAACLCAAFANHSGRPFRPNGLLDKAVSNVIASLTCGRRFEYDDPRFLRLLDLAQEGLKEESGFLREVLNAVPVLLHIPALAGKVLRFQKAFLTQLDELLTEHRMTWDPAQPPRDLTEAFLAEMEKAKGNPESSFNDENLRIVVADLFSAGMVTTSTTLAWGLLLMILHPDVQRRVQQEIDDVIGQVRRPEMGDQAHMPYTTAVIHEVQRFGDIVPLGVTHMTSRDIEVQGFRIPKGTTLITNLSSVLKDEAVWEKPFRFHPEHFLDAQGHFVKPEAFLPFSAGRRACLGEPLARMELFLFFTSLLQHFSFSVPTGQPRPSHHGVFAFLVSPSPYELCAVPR
On the % scale 0 is the no-effect control and ±100 the full control effect.

| Compound | activity, negative = inhibition | AC50 |
| --- | --- | --- |
| CN1CCN([C@@H]2Cc3ccccc3Sc3ccc(Cl)cc32)CC1 |  | 0.398 µM (active) |
| N#CCCn1nnc2ccccc21 | -4.37% |  |
| CCOC(=O)CSC1=C(C#N)C(c2sccc2C)CC(=O)N1 (configuration not stated) | 3.89% |  |
| CCCNC(=O)OC[C@@H]1O[C@H](CCO/N=C\[C@@H](C)[C@H](OCc2ccccc2)C(C)C)C=C[C@@H]1Oc1ccc(OC)cc1 | -8.99% [at 11.4 µM] |  |
| O=S(=O)(c1ccc(Cl)cc1)c1cnc(-c2cccnc2)nc1-c1ccccc1 | -0.701% |  |
| Cc1cc(Nc2ccc(Cl)cc2)nc(N)n1 | -29.1% |  |
| O=C1N=C2SCCN2/C1=C\c1c(Cl)cccc1Cl | -4.25% |  |
| C/C(CC(=O)Nc1cc(Cl)ccc1Cl)=N\NC(N)=S | -29.8% |  |
| Clc1ccc(/C=N/Nc2nnc(-c3ncc[nH]3)c3ccccc23)cc1 | -28.8% |  |
| Cc1ccc(S(=O)(=O)Oc2cc(N)c3c(n2)CCC3)cc1 | -20.4% [at 11.4 µM] |  |
| NC1=C(O)C(=O)[C@H](c2c[nH]c3ccc(OCc4ccccc4)cc23)O1 | -2.34% [at 11.4 µM] |  |
| O=S(=O)(NCCCCCCc1ccccc1)c1cccc2c(Cl)cccc12 | 9.69% |  |
| CN(N=O)c1ccc(/C=C\c2ccnc3ccccc23)cc1 | -11% [at 11.4 µM] |  |
| CCOC(=O)c1nc(N)sc1C(=O)OCC | 17.3% |  |
| Cc1cc(N)c2ccccc2[n+]1CCCCCCCCCC[n+]1c(C)cc(N)c2ccccc21 |  | 10 µM (active) and 15.8 µM (active) |
| Cn1cc(-c2nc3cnc(Oc4ccccc4)nc3n(Cc3cccs3)c2=O)c2ccccc21 | 7.6% |  |
| O=c1cnc2cnc(Nc3ccccc3)nc2n1Cc1cccs1 | -1.11% |  |
| CCOC(=O)c1cc(NC(=O)c2ccc(OC)cc2)c(=O)oc1-c1ccccc1 | -16.4% |  |
| COc1ccc(/C=N/NC(=O)C2CCN(c3ncc(C(F)(F)F)cc3Cl)CC2)cc1 | -8.71% |  |
| CS(=O)(=O)Nc1cccc(-c2nccc(-n3ccnc3)n2)c1 |  | 12.6 µM (active) |
| O=C(NCC1CCCO1)c1nn2c(c1Cl)NC(c1ccc(F)cc1)CC2C(F)(F)F (configuration not stated) | 1.28% |  |

| Compound | activity, negative = inhibition | AC50 |
| --- | --- | --- |
| C/C(CCC(=O)OC[C@@H]1O[C@H](C#Cc2ccccc2)C=C[C@@H]1Oc1ccc(C)cc1)=N/O[C@@H](C)c1cn([C@H](CO)Cc2ccccc2)nn1 | -5.83% [at 11.4 µM] and -8.36% [at 11.4 µM] |  |
| Cc1onc(-c2c(F)cccc2Cl)c1C(=O)N[C@@H]1C(=O)N2[C@H]1SC(C)(C)[C@H]2C(=O)O | 16.2% [at 11.4 µM] |  |
| CC1(C)CCC(NC(=O)[C@H](N)CCC(=O)O)CC1 | -3.12% |  |
| Oc1cccc2ccc(SSc3ccc4cccc(O)c4n3)nc12 | -0.179% [at 11.4 µM] |  |
| COc1c(/C=N/Nc2nc(N3CCCCC3)nc(N3CCCCC3)n2)cccc1[N+](=O)[O-] | 18.9% |  |
| COC(=O)N1CCC[C@@]2(CCN(C(c3ccccc3)c3ccccc3)C2)C1 |  | 2 µM (active) |
| CCCC1(C(=O)OC)C=C2C(=C(C)C(=O)C2C)CN1 (configuration not stated) | 1.18% |  |
| CCn1c(SCc2ccc(C)cc2)nnc1-c1nn(-c2ccccc2)ccc1=O | -12.7% |  |
| COC(=O)[C@@]1(Cc2ccccc2)[C@H]2c3cc(C(=O)N(C)C)n(Cc4c(CO)[nH]cc(C)c4=O)c3C[C@H]2CN1C(=O)c1ccccc1 |  | 12.6 µM (active) |
| O=C(c1ccccc1)c1nc2ccccc2n(CCCn2c(=O)c(C(=O)c3ccccc3)nc3ccccc32)c1=O | -5.06% |  |
| O=[N+]([O-])c1ccc2ncccc2c1CCc1c([N+](=O)[O-])ccc2ncccc12 | -19.7% [at 11.4 µM] |  |
| CCc1ccc(CSc2nccn2-c2ccccc2)cc1 |  | 17.8 µM (active) |
| CN1CCC(=NNC(=O)CSCc2ccccc2)CC1 | -21.6% |  |
| COc1ccc(C[N+](C)(C)N)cc1OC | 0.726% [at 11.4 µM] |  |
| COCCn1c(=O)c(-c2cc(F)cc(F)c2)nc2cnc(OC)nc21 | 2.08% |  |
| CCOC(=O)CSc1nnc(CNC(=O)c2ccc(OC)cc2)n1C1CCCCC1 | 19.4% |  |
| c1ccc(C(c2ccccc2)N2CC3(CCNCC3)C2)cc1 |  | 2.51 µM (active) |
| CC[N+](C)(CC)CCOC(=O)C1c2ccccc2Oc2ccccc21 |  | 3.98 µM (active) |
| COc1ccc(-n2cnc3sc(-c4ccccc4)cc3c2=O)cc1 | 3.48% |  |
| CCOC(=O)C1=C(C)NC(=S)NC1c1cccc(O)c1 (configuration not stated) | -8.2% |  |
| CCCCNC(=O)CSc1nc2cc(OC)c(OC)cc2c(=O)n1Cc1ccc(OC)cc1 | -21.3% |  |

| Compound | activity, negative = inhibition | AC50 |
| --- | --- | --- |
| CN(C)c1ncc2nc(-c3ccc(F)cc3)c(=O)n(Cc3cccs3)c2n1 | 7.31% |  |
| CCOC(=O)C1=C(C)NC(C)=C(C(=O)OC)[C@@H]1c1cccc([N+](=O)[O-])c1 | -12% [at 25.6 µM] |  |
| Cc1ccc(S(=O)(=O)NCc2cccc([N+](=O)[O-])c2)cc1 | 1.17% [at 11.4 µM] |  |
| O=C(c1cnccn1)N1CCC[C@@]2(CCN(c3ccccn3)C2)C1 | -16.8% |  |
| CSc1ccc(NC(=O)Nc2cc(C)ccn2)cc1 | -10.4% [at 11.4 µM] |  |
| Cc1ccc(O)c(-c2cc(C(F)(F)C(F)F)nc(-c3ccccc3)n2)c1 | -15.4% |  |
| COc1ccc(/C=C(\C#N)C(N)=O)c(OC)c1 | -4.62% [at 11.4 µM] |  |
| OC[C@@H]1O[C@H](n2cnc3c(/C=C(\O)c4ccccc4)ncnc32)[C@H](O)[C@@H]1O | 3.57% [at 11.4 µM] |  |
| CC(C)=NNc1ncnc2nc[nH]c12 | 12.8% [at 11.4 µM] |  |
| Nc1nc2c(c(=O)[nH]1)N[C@H](CCNc1ccc(C(=O)O)cc1)CN2 | 1.76% [at 11.4 µM] |  |
| COc1cccc(Nc2ncc3ncc(=O)n(C4CC4)c3n2)c1 | -7.19% |  |
| COc1ccc(C(Cl)=C(c2ccc(OC)cc2)c2ccc(OC)cc2)cc1 | -1.8% [at 25.6 µM] |  |
| CN(C)S(=O)(=O)Oc1ccsc1C(=O)Nc1ccc(Cl)cc1 |  | 22.4 µM (active) |
| COC(=O)Cn1c(=O)c2c(nc(Br)n2Cc2ccccc2Cl)n(C)c1=O | -4.28% |  |
| CC(C)(C)c1nnc(NC(=O)NS(=O)(=O)c2ccccc2)s1 | -2.56% |  |
| C/C(=C\c1ccc(Cl)cc1)C(C)(C)C(=O)O | 6.46% [at 11.4 µM] |  |
| CCOC(=O)C(C)CC(C)C(=O)N1CCOCCN(C(=O)C(C)CC(C)C(=O)OCC)CCOCC1 (configuration not stated) | -0.969% |  |
| CCCCCCCNS(=O)(=O)c1cccc2c(Cl)cccc12 | -6.45% |  |
| Cc1cc(Cc2cc(C)cc(C(C)(C)C)c2O)c(O)c(Cc2cc(C)cc(C(C)(C)C)c2O)c1 | -2.96% [at 11.4 µM] |  |
| O=C(O)c1ccc(S(=O)(=O)N=Nc2c(O)[nH]c3ccccc23)cc1 | 17% [at 11.4 µM] |  |
| Cn1ncc2c(Nc3cccc(Cl)c3)nc(Nc3cccc(Cl)c3)nc21 | 16.7% [at 11.4 µM] |  |

| Compound | activity, negative = inhibition | AC50 |
| --- | --- | --- |
| O=C(c1cc(C(F)(F)F)cc(C(F)(F)F)c1)N1CCC[C@@]2(CCN(Cc3ccccc3)C2)C1 |  | 10 µM (active) |
| COc1ccccc1-c1ccc2ncnc(Nc3ccccc3)c2c1 |  | 10 µM (active) |
| CCOC(=O)N1CCN(Cc2nc3c(c(=O)[nH]c(=O)n3C)n2Cc2ccccc2C)CC1 |  | 12.6 µM (active) |
| COc1ccc(COC(=O)N/N=C2/C[C@@H](O)[C@@H](O)[C@@H]3[C@H]4C(=O)N(c5ccc(F)cc5F)C(=O)[C@@H]4CC[C@@H]23)cc1 | -3.12% [at 11.4 µM] |  |
| O=S(=O)(c1ccccc1S(=O)(=O)N1CCCCC1)N1CCCCC1 | -8.09% |  |
| N#Cc1ccc(C2=NC(C(F)(F)F)(C(F)(F)F)c3c(n(Cc4ccco4)c(=O)[nH]c3=O)N2)cc1 | 0.737% |  |
| CCCCc1nc(SCC(=O)Nc2ncccn2)n[nH]1 | 12.4% |  |
| Cc1nc2cnc(N(C)C)nc2n(CCc2ccccc2)c1=O | -7.01% |  |
| CCCc1cc(C(=O)Cc2nc3ccccc3s2)c(O)cc1O |  | 1.41 µM (active) |
| CC(CC(=O)O)(CC(=O)O)c1ccccc1 | 11.2% [at 11.4 µM] |  |
| Nc1c(N=Nc2cccc(Cl)c2)c(=O)[nH]n1-c1ccccc1 | 10.4% |  |
| COc1ccccc1-c1cncnc1NCc1cccs1 |  | 15.8 µM (active) |
| COc1ccc(-c2nc3cnc(N4CCNCC4)nc3n(C)c2=O)cc1 | -2.18% |  |
| CC(C)CN(CC(C)C)C1=N/C(=C\c2ccco2)C(=O)N1c1ccccc1 | 7.31% |  |
| C[C@H](O/N=C1/[C@H]2O[C@@H]2[C@@H](O)[C@H]2[C@H]1CCn1c(=O)n(-c3ccccc3)c(=O)n12)c1cn([C@H](CO)Cc2ccccc2)nn1 | -8.19% [at 11.4 µM] and 10.1% [at 11.4 µM] |  |
| Cc1ccc(COc2coc(CO)cc2=O)cc1 | 13.9% |  |
| O=C(c1cc(C(F)(F)F)cc(C(F)(F)F)c1)N1CCC2(CC1)CCN(c1ccccn1)CC2 | 0.968% |  |
| O=C(O)c1ccccc1C(=O)NCc1ccc(F)cc1 | -19.2% |  |
| COc1ccc(CNc2ncncc2-c2ccccc2C)c(OC)c1 |  | 12.6 µM (active) |
